Compounds without any hit were thinned out: in the full panel of roughly 79,000, 15% have a hit. No stated cut-off is given here; in the data, active means growth inhibition above about 70%; inactive means the rest.
What was measured:
[1] = NCI Yeast Anticancer Drug Screen. Data for the rad50 strain (AID 155);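 further: 0% = growth of vehicle-only cultures of the same strain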; conditions: S. cerevisiae rad50 strain growth inhibition; at 50.0 µM; active compounds read high
Method in brief: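 Inhibition values express reduced yeast growth in compound-treated cultures relative to vehicle-treated controls.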

[2] = NCI Yeast Anticancer Drug Screen. Data for the sgs1 mgt1 strain (AID 161);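 further: 0% = growth of cultures given vehicle only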; conditions: S. cerevisiae sgs1 mgt1 strain, at 50.0 µM, active compounds read high
Method in brief: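 Genetically altered yeast, compound exposure, growth inhibition relative to vehicle.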

[3] = NCI Yeast Anticancer Drug Screen. Data for the cln2 rad14 strain (AID 165);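 further: 0% = growth equal to vehicle treated cultures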; conditions: S. cerevisiae cln2 rad14 strain, at 50.0 µM, active compounds read high
Method in brief: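 Test compounds were added to cln2 rad14 yeast cultures; inhibition of growth was then determined by comparison with vehicle treatment.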

[4] = NCI Yeast Anticancer Drug Screen. Data for the bub3 strain (AID 167); conditions: S. cerevisiae bub3 mutant strain, at 50.0 µM, active compounds read high
Method in brief: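 Steps: expose the mutant yeast strain to compound; grow alongside vehicle-treated cultures; measure growth; express inhibition against the vehicle cultures.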

[5] = NCI Yeast Anticancer Drug Screen. Data for the mlh1 rad18 strain (AID 175); conditions: S. cerevisiae mlh1 rad18 strain growth inhibition; at 50.0 µM; active compounds read high
Method in brief: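 Inhibition values reflect reduced growth of mutant yeast versus vehicle-treated controls following compound exposure; the mutations affect DNA damage repair.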

[6] = NCI Yeast Anticancer Drug Screen. Data for the mec2-1 strain (AID 157); conditions: S. cerevisiae mec2-1 strain, at 50.0 µM, active compounds read high
Method in brief: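 Each compound was tested on mec2-1 yeast, a strain altered in DNA damage repair or cell cycle control. Growth inhibition is reported relative to vehicle.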

Measured: growth inhibition

NCCCC(=O)NCCCCCCCCCCNC(=O)CCCN
inactive: [1] 29.3% | [2] 19% | [3] 15.6% | [4] -4.45% | [5] 24.4%

C1CCC2CC(NC3=NCCO3)CCC2C1 (stereo not drawn)
inactive: [1] 8.85% | [2] 0.35% | [3] -7% | [5] -85.6%

CCOC(=O)c1ccc(=O)n2c1[nH]c1ccccc12
inactive: [1] 9.05% | [2] -15.5% | [3] -0.45% | [4] -2.75% | [5] -5.45%

O=C(O)CCCCCCCCCCS(=O)(=O)CCO
inactive: [1] 5.2% | [2] 13.4% | [3] 20.2% | [4] 19.9% | [5] -10%

CC(F)(F)C(F)(F)C(=O)CC(=O)C(F)(F)F.CC(F)(F)C(F)(F)C(=O)CC(=O)C(F)(F)F.[Cu]
inactive: [1] -9.15% | [2] -9.75% | [3] -72% | [4] 1.95% | [5] -43.6%

COc1c(C)c2c(c(Br)c1N)COCO2
inactive: [1] 3.75% | [2] -10.7% | [3] 8.95% | [4] -7.05% | [5] -21.6%

Cc1cc2c(c3c1c(=O)c1ccccc1n3C)C=CC(C)(C)O2
inactive: [1] -5.05% | [2] 9.95% | [3] 3.35% | [4] 14.4% | [5] -8.9%

O=C(O)c1cc(=O)[nH]c(=S)[nH]1
inactive: [1] -18.6% | [2] -19.5% | [3] 8.05% | [4] -9.25% | [5] -15.6%

O=C(CC(=O)N1N=C(n2ccc3ccccc32)CC1c1ccccc1)Nc1ccccc1Cl (stereo not drawn)
inactive: [1] -13.6% | [2] -3.5% | [3] 29.7% | [4] -2.1% | [5] 5.45%

C[C@H]1C(=O)CCC2[C@]3(C)CCC4(CO)[C@@H]5CC(C)(C)C(=O)C[C@]5(C)CC[C@]4(C)C3CC[C@@]21C (stereo partly drawn)
inactive: [1] -26.5% | [2] -28.1% | [3] 3.35% | [4] -40.9% | [5] 0.4%

Cc1ccc(S(=O)(=O)NC(CO)C(=O)O)cc1 (stereo not drawn)
inactive: [1] -1.1% | [2] -30.4% | [3] -24.6% | [4] -46% | [5] -9.65%

COc1ccc(/C(=N\NC(=O)C(=O)NN)C(c2ccc(OC)cc2)C2(O)C(=O)Nc3ccccc32)cc1 (stereo not drawn)
inactive: [1] -19.6% | [2] -22.6% | [3] -65.1% | [4] 12.9% | [5] -18.1%

Cc1nc(CCCCCCCC(=O)O)ccc1O
inactive: [1] 6.25% | [2] -10.6% | [3] -9.35% | [4] 0.85% | [5] 7.3%

COC(=O)C12C3C4C1C1C2C3C41C(=O)OC(C)(C)C (stereo not drawn)
inactive: [1] 18% | [2] 9.2% | [3] 4.5% | [4] 23.9% | [5] 15.2%

O=C(NNc1ccccc1)/C(=C/c1ccc2c(c1)OCO2)NC(=O)c1ccccc1
inactive: [1] 15.8% | [2] -29.6% | [3] -6.2% | [4] 1.35% | [5] 4.55%

CSCCNC(=O)CS(=O)(=O)c1ccc(C)cc1
inactive: [1] 3.35% | [2] 5.25% | [3] 20.2% | [4] 7.95% | [5] 17.4%

N#CCCC(=O)c1ccc[nH]1
inactive: [1] 6.6% | [2] 2.2% | [3] 5.8% | [4] 1.3% | [5] 8.4%

O=c1/c(=C2\Cc3cccc4cccc2c34)c2cccc3cccc1c32
inactive: [1] -9.7% | [2] 10.1% | [3] -1.45% | [4] 18.7% | [5] -15.2%

CC1(C)c2ccccc2-c2nc3ccccc3nc2C1O (stereo not drawn)
inactive: [1] 4.65% | [2] -8% | [3] -14% | [4] 1.95% | [5] -9.7%

CC(=O)Oc1ccc(-c2c3ccccc3cc3c2ccc2ccccc23)cc1
inactive: [1] 1.75% | [2] -9.85% | [3] -5.05% | [4] -2.7% | [5] -28.3%

CCCCCCCCCCCCCCCCCC#N
inactive: [1] 36.7% | [2] -2.9% | [3] -52.1% | [4] 5.5% | [5] 39.9%

CCOC(=O)c1[nH]c(Cc2[nH]c(C(=O)OCC)c(CC)c2C)c(C)c1CC
inactive: [1] 7.8% | [2] -4.75% | [3] -3.65% | [4] -4.7% | [5] 24.2%

C=C(CN(CC)CC)C1(c2ccccc2)CC2(CCCC2)C(=O)O1 (stereo not drawn)
inactive: [1] 20.9% | [6] 23.9% | [3] 3.6% | [4] 10.2% | [5] 5.65%

Cc1ccc(/C(C#N)=C/c2cccc([N+](=O)[O-])c2)cc1
inactive: [1] -3.1% | [2] -32% | [3] 24.4% | [4] -17.4% | [5] -4.15%

C[N+]1(C)CCC2=CC(=O)CC(c3ccccc3)C2C1 (stereo not drawn)
inactive: [1] 11.7% | [2] 12.6% | [3] 20.8% | [4] -3.3% | [5] -12%

OCCN(CCO)c1ncnc2c1ncn2Cc1ccccc1
inactive: [1] -7.15% | [2] -7.05% | [3] -42.2% | [4] 8.15% | [5] -20.2%

CCN(CC)C(=O)C1CC=CCC1C(=O)O (stereo not drawn)
inactive: [1] 41.3% | [2] 23.9% | [3] -38.5% | [4] 1.85% | [5] 30.1%

COC(=O)CCc1c(C)[nH]c(C(=O)OC(C)(C)C)c1C
inactive: [1] -9.45% | [2] -10.9% | [3] 14.9% | [4] -4.05% | [5] -3.05%

COc1ccc2c(c1)C/C(=C\c1ccc(O)c(OC)c1)C2=O
inactive: [1] -46.5% | [2] -33.5% | [3] -9.9% | [4] 7.8% | [5] -10.1%

Nc1nc(-c2ccccc2)cc2ccccc12
inactive: [1] 0.55% | [2] 1.65% | [3] -18.7% | [4] -13.2% | [5] 18.1%

CCCCN(CCCC)CCC(O)c1cc(C(F)(F)F)nc2c(C(F)(F)F)cccc12 (stereo not drawn)
inactive: [1] -0.6% | [2] 0.45% | [3] 49.2% | [4] 13.3% | [5] 41.1%

NS(=O)(=O)/C=C(\Cl)c1ccccc1
inactive: [1] 1.7% | [2] 2.95% | [3] -16.6% | [4] 12.2% | [5] -0.55%

CCOc1cccc(C=Nc2ccccc2SSc2ccccc2N=Cc2cccc(OCC)c2O)c1O
inactive: [1] 42.2% | [6] 18.6% | [4] 68.6% | [5] 68.5%

O=c1oc2c(-c3c(O)c(=O)oc4ccccc34)cc(O)cc2s1
inactive: [1] 10.3% | [2] 22.9% | [3] 17.1% | [4] 10% | [5] 36%

NC(=S)N/N=C1/CC(=O)N(c2ccccc2)C1c1ccccc1 (stereo not drawn)
inactive: [1] 32.6% | [2] 37% | [3] -2.8% | [4] 32.4% | [5] 38.9%

CC(C)(C)OC(=O)N1CCCC1=O
inactive: [1] 9.65% | [2] 24.8% | [3] 22.3% | [4] 8.05% | [5] 28.5%

CC(=O)CC(=O)NCc1ccccc1
inactive: [6] -15.9% | [2] 25% | [3] 17.2% | [4] 1.55% | [5] 5.15%

CCOC(=O)CCC(C#N)C(=O)OCC (stereo not drawn)
inactive: [6] -3.9% | [2] 9.3% | [3] -10.2% | [4] 27.6% | [5] 6%

— PubChem BioAssay (NCI)
